Assay results from PubChem BioAssay AID652104 (National Center for Advancing Translational Sciences (NCATS), 2013).
Where “and” joins values, the source holds several entries; their conditions need not be identical. Equal entries are not always repeated. Hit rate of the full screen: of about 410,000 compounds, about 7,200 (1.8%) were called active. A call without a number means that no potency is given here. About 7% were inconclusive and are not listed. The full list was thinned out, with actives kept by preference. A number with no mark means an inactive call. Calls come from the whole dose curve; as a rule, active = well fitted activation curve with a large enough effect; inconclusive = small, poorly fitted or top-dose-only effect, or another doubt; inactive = no such curve, though single readings can be large or run the other way.

Test: qHTS of TDP-43 Inhibitors; note: nearly all actives have a fitted effect of over 50% in size
Settings: TDP-43 expressing yeast growth rescue, BacTiter-Glo, 24 h; series mostly up to 46.1 µM
How it was run: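 Yeast expressing TDP-43 (pregrown in raffinose, seeded at OD600=0.02 in galactose medium) exposed to compounds 24 hr at 30 deg C. Growth read by BacTiter-Glo luminescence; rescue of toxicity appears as increased signal.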
Potency is the fitted concentration of half-maximal effect.

| SMILES | Potency | growth rescue (activation) |
| --- | --- | --- |
| O=C(Nc1ccc2nc(SCC(=O)N3CCc4ccccc43)sc2c1)c1ccccc1F | inactive |  |
| COc1ccc(C2=NC3(CCCCC3)N(CC(=O)Nc3ccc(C(C)C)cc3)C2=O)cc1 | inactive |  |
| COCCN(Cc1ccco1)C(=O)Cn1ncc2c([nH]c3ccccc32)c1=O | inactive |  |
| COCOCCn1cc(CN2CCS(=O)(=O)N(Cc3ccc(-c4ccc(OC)cc4)cc3)C(CC(C)C)C2=O)nn1 (stereo not drawn) | inactive |  |
| Cc1nnc(-c2ccc(Oc3ccc(C)c(C)c3)c([N+](=O)[O-])c2)o1 | 20 µM (active) |  |
| COc1ccc(N(CC(=O)NC(C)(C)C)C(=O)c2ccco2)cc1 | inactive |  |
| Cc1ccc(-n2cnc3cc(C(=O)NCCC4=CCCCC4)ccc32)cc1Cl | inactive |  |
| CC(C)c1ccc(Cn2c(COc3ccccc3)nc3ccccc32)cc1 | inactive |  |
| CC(C)C[C@@H]1Cc2[nH][nH]c(=O)c2[C@H](CCc2ccccc2)O1 | inactive |  |
| C=CCn1c(-c2sc(-c3ccccc3)nc2C)n[nH]c1=S | 35.5 µM (active) |  |
| C[n+]1ccc(/C=C/c2c[nH]c3ccccc23)cc1 | inactive |  |
| CCCC(=O)Nc1cc2nn(-c3ccccc3)nc2cc1C | inactive |  |
| C=C(Br)Cn1c(CCCC)nc2ccccc21 | inactive |  |
| CCOC(=O)c1ccc(-n2c(CCC(=O)O)ccc2-c2ccccc2)cc1 | 25.1 µM (active) and 35.5 µM (active) |  |
| O=C1CC(c2cccc(Cl)c2)CC(O)=C1C=Nc1ccccc1 (stereo not drawn) | inactive |  |
| CCn1c(=O)c(=O)n(CC)c2cc(N3CCCCC3)c(NC(=O)c3cccc(F)c3)cc21 | inactive |  |
| Cc1nc2ccccc2nc(=O)c1NNc1ccc([N+](=O)[O-])cc1 |  | 12.8% [at 9.22 µM] |
| Cc1cccc(-n2ccnc2SCC(=O)Nc2cccc3ccccc23)c1C | 22.4 µM (active) |  |
| Cc1c(NC(=S)NC(=O)CCc2ccccc2)c(=O)n(-c2ccccc2)n1C | inactive |  |
| O=Cc1c(Cl)cccc1Cl | inactive |  |
| Cc1ccc(-c2cn3c(n2)sc2cc(C(=O)NCc4cccs4)ccc23)c(C)c1 |  | -0.34% [at 9.22 µM] |
| COc1cccc(CNC(=O)CSc2c3c(nc4cc(Cl)ccc24)CCCC3)c1 | inactive |  |
| COC(=O)CNC(c1ccccc1Cl)c1cc(Br)ccc1NC(=O)CCN1CCOCC1 (stereo not drawn) | 17.8 µM (active) |  |
| CN(c1ccccc1)S(=O)(=O)c1cccc(C(=O)NNC(=O)c2ccncc2)c1 | inactive |  |
| Cc1nn(CC(=O)N2CCN(c3cccc(C(F)(F)F)c3)CC2)c(=O)c2cc3sccc3n12 | inactive |  |
| CNC(=O)c1ccc(-c2nc(CN3CCc4ccccc43)c(C)o2)cc1 | 10 µM (active) |  |
| CCOc1ccc(C2CC(=O)c3c([nH]c(C(=O)OCc4ccccc4)c3C)C2)cc1 (stereo not drawn) | inactive |  |
| CCOC(=O)c1ccc(-c2ccc(/C=C(\C#N)C(=O)Nc3ccc(C)cc3)o2)cc1 | inactive |  |
